{"source": "PubChem BioAssay (Tox21)", "note": "Records with an inconclusive call do not appear. Where a call stands in place of a potency, no number is given. The source made the active and inactive calls. Calls come from the whole dose curve; as a rule, active = well fitted activation curve with a large enough effect in the repeat runs; inconclusive = weak or mixed curves; inactive = flat fitted curve, though single readings scatter. Potency is the fitted concentration of half-maximal effect."}
{"assay": "A CellTox Green Cytotoxicity Assay to monitor cytotoxicity in HepG2 cells - 32 hour (AID 1224883); note: nearly all actives have a fitted effect of over 50% in size", "conditions": "CellTox Green fluorescence; series mostly up to 76.8 µM", "excerpt": "National Center for Advancing Translational Sciences [NCATS]\nNIH Chemical Genomics Center [NCGC]\nU.S. Environmental Protection Agency [EPA]\nNational Institutes of Environmental Health Sciences [NIEHS]\nNational Toxicology Program [NTP]\nCell-based models are critical for drug discovery. Determining the natural cytotoxic effects resulting from test compounds is an essential research activity. A CellTox Green Cytotoxicity Assay to monitor cytotoxicity in real time of continues cell culture during 40 hours of the compound treatment was used to screen Tox21 10K library compounds in HepG2 cells. CellTox Green Cytotoxicity Assay is a nonlytic, homogeneous, biofluorescent method to measure cytotoxicity in cell culture after experimental manipulation. The assay system uses a proprietary asymmetric cyanine dye that is excluded from viable cells but preferentially stains the dead cell's DNA. […] Viable cells produce no appreciable increases in fluorescence. Therefore, the fluorescence signal produced by the binding interaction with dead cell DNA is proportional to cytotoxicity.\nThe mixture of HepG2 cell suspension and reagents were dispensed at 600cells/6 ul/well in 1536-well tissue culture treated black solid bottom plates using a Multidrop dispenser. After the assay plates were incubated at a 37 C/5% CO2 incubator for 5 hours, 23 nL of compounds dissolved in DMSO, positive and negative controls was transferred to the assay plate by a pintool work station. The plates were incubated at 37 C for 40 hours. The fluorescence intensity were measured at 0h, 8h, 16h, 24h, 32h and 40h time points using ViewLux plate reader during compound treatment."}
{"smiles": "C=CCC1([C@H](C)CCC)C(=O)NC(=O)NC1=O", "Potency": "inactive"}
{"smiles": "COCCOCCO", "Potency": "inactive"}
{"smiles": "CNC(C)Cc1ccccc1OC", "note": "(stereo not given)", "Potency": "inactive"}
{"smiles": "COC1=CC(=O)O[C@@H](CCc2ccccc2)C1", "Potency": "inactive"}
{"smiles": "O=NN1CCCCCC1", "Potency": "inactive"}
{"smiles": "O=[N+]([O-])c1ccccc1CCl", "Potency": "inactive"}
{"smiles": "CC1CC(CC2CCC(N)C(C)C2)CCC1N", "note": "(stereo not given)", "Potency": "inactive"}
{"smiles": "CCCCOC(=O)c1ccccc1C(=O)OCc1ccccc1", "Potency": "inactive"}
{"smiles": "CC(Cl)Cl", "Potency": "inactive"}
{"smiles": "O=C1CN=C(c2ccccc2)c2cc(Cl)ccc2N1CC1CC1", "Potency": "inactive"}
{"smiles": "CCCCc1c(C)nc(NCC)nc1OS(=O)(=O)N(C)C", "Potency": "inactive"}
{"smiles": "CCOC(=O)[C@]1(c2ccccc2)Oc2ccccc2[C@@H]1N", "Potency": "inactive"}
{"smiles": "CC(C)(OO)c1ccccc1", "Potency": "inactive"}
{"smiles": "Nc1ccc([N+](=O)[O-])cc1[N+](=O)[O-]", "Potency": "inactive"}
{"smiles": "Nc1ccc(N=Nc2ccc(-c3ccc(N=Nc4c(S(=O)(=O)O)cc5cc(S(=O)(=O)O)c(N=Nc6ccccc6)c(O)c5c4N)cc3)cc2)c(N)c1", "Potency": "inactive"}
{"smiles": "CC1Sc2c(C(=O)O)c(=O)c3cc(F)c(N4CCNCC4)cc3n21", "note": "(stereo not given)", "Potency": "inactive"}
{"smiles": "CCOC(=O)C(Cl)C(C)=O", "note": "(stereo not given)", "Potency": "24.8 µM (active)"}
{"smiles": "ClCc1cccc(Cl)c1", "Potency": "inactive"}
{"smiles": "CC(C)N(CCC(C(N)=O)(c1ccccc1)c1ccccn1)C(C)C", "note": "(stereo not given)", "Potency": "inactive"}
{"smiles": "CC1C(=O)C[C@]2(C(C)C)C[C@H]12", "note": "(stereo not given in full)", "Potency": "inactive"}
{"smiles": "[O-][Cl+]O", "Potency": "inactive"}
{"smiles": "C=CC(=O)OC(C)(C)C", "Potency": "inactive"}
{"smiles": "Cc1cc(=O)[nH]o1", "Potency": "inactive"}
{"smiles": "O=C(CBr)Nc1ccc(Cl)cc1C(=O)c1ccccc1F", "Potency": "inactive"}
{"smiles": "COP(=S)(OC)Oc1ccc([N+](=O)[O-])cc1Cl", "Potency": "inactive"}
{"smiles": "C=CC(=O)OCCCCO", "Potency": "inactive"}
{"smiles": "O=C1c2ccccc2C(=O)C1C(=O)C(c1ccccc1)c1ccccc1", "Potency": "inactive"}
{"smiles": "c1ccc(C2CC2)c(OCC2=NCCN2)c1", "Potency": "inactive"}
{"smiles": "CCCN(CCC)c1c([N+](=O)[O-])cc(S(C)(=O)=O)cc1[N+](=O)[O-]", "Potency": "inactive"}
{"smiles": "N#C/C(N)=C(/N)C#N", "Potency": "inactive"}
{"smiles": "CCOS(C)(=O)=O", "Potency": "inactive"}
{"smiles": "[CH3][Sn]([CH3])([Cl])[Cl]", "Potency": "inactive"}
{"smiles": "CCCCNP(N)(N)=S", "Potency": "inactive"}
{"smiles": "O=C(O)C1(c2ccc3c(c2)OC[C@H](Cc2ccc(-c4ccccc4)cc2)[C@H]3O)CCCC1", "Potency": "43.6 µM (active)"}
{"smiles": "ClCC(Br)CBr", "note": "(stereo not given)", "Potency": "inactive"}
{"smiles": "O=[N+]([O-])c1ccc(F)c([N+](=O)[O-])c1", "Potency": "inactive"}
{"smiles": "COc1nn(C(=O)NS(=O)(=O)c2ccccc2OC(F)(F)F)c(=O)n1C", "Potency": "39.9 µM (active)"}
{"smiles": "CN1[C@@H]2CC[C@H]1CC(OC(=O)c1cc(Cl)cc(Cl)c1)C2", "note": "(stereo not given in full)", "Potency": "23.9 µM (active)"}
{"smiles": "O=Cc1ccc(Cl)cc1Cl", "Potency": "inactive"}
{"smiles": "O=C(NCc1cccnc1)Nc1ccc([N+](=O)[O-])cc1", "Potency": "inactive"}
